Assay results: the supplement of paper PMC9177965
Values joined by “and” are separate entries in the source; they are usually repeats but may differ in a detail not shown here. Equal values may be shown once.

Tests used:
[1] = tested on: HT29 RNF43 G659fs (RNF43 659mut, CRISPR-edited); test: cell viability activity relative to DMSO (negative = inhibition); higher = more viable cells (less growth inhibition); conditions: 5 µM; 96 h
Description: (§1)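 Broad Repurposing Library primary screen at a single dose of 5 uM. HT29 sg-Ctrl and HT29 RNF43 G659fs CRISPR-edited isogenic cells were seeded at 2500 cells/well in 384-well plates in duplicate and treated for 96 h. Viability was read by CellTiter-Glo and reported as % activity relative to DMSO, with MG132 as the positive control (negative = growth inhibition).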

[2] = tested on: HT29 sg-Ctrl (RNF43 wildtype); test: as above; conditions: 5 µM; 96 h
Description: as §1

SMILES	cell viability activity [1]	cell viability activity [2]
O=C1[C@H](Cc2ccc(O)cc2)N2C(=O)CCN(C(=O)NCc3ccccc3)[C@H]2CN1Cc1cccc2ccccc12	-58.4%	-41.8%
Nc1ncnc2c1c(-c1cnc3[nH]ccc3c1)nn2C1CCCC1	-84.8%	-78.7%
N#Cc1ccncn1	-26.7%	-18.3%
O=C(NOCC(O)CO)c1cc(Br)c(F)c(F)c1Nc1ccc(I)cc1F (configuration not stated)	-75.8%	-79.7%
N[C@@H](Cn1ccc(=O)n(Cc2ccccc2C(=O)O)c1=O)C(=O)O	-36.8%	-34.1%
CN1CCN(c2ccc3nc(-c4c(N)c5c(F)cccc5[nH]c4=O)[nH]c3c2)CC1	-60.6%	-77.6%
CNC(=O)c1ccccc1Nc1cc(Nc2ccc(N3CCOCC3)cc2OC)ncc1C(F)(F)F	-64.6%	-60%
COc1cc(N2CCC(N3CCN(C)CC3)CC2)ccc1Nc1ncnc(Nc2ccccc2S(=O)(=O)C(C)C)n1	-33.3%	-27.7%
CCN(CC)CCN(Cc1ccc(-c2ccc(C(F)(F)F)cc2)cc1)C(=O)Cn1c(SCc2ccc(F)cc2)nc(=O)c2c1CCC2	-96.2%	-96.7%
Cc1cccc(/C=N/Nc2cc(N3CCOCC3)nc(OCCc3ccccn3)n2)c1	-66%	-62.4%
CN(c1ccccc1CNc1nc(Nc2ccc3c(c2)CC(=O)N3)ncc1C(F)(F)F)S(C)(=O)=O	-45.3%	-57.8%
C[C@H]1[C@@H](O)O[C@@H]2O[C@@]3(C)CC[C@H]4[C@H](C)CC[C@@H]1[C@@]24OO3	-30.9%	-30%
Cc1ccc(C(=O)N(CCCN)[C@@H](c2nc3cc(Cl)ccc3c(=O)n2Cc2ccccc2)C(C)C)cc1	-65.1%	-66.5%
CCNCCCNCCCCNCCCNCC	-31%	-43.8%
CN1c2ccccc2C(=O)N2CCc3c([nH]c4ccccc34)[C@@H]21	-24.8%	-3.62%
CC(C)CC(=O)Nc1n[nH]c2c1CN(C(=O)C1CCN(C)CC1)C2(C)C	-60.4%	-61.4%

SMILES	cell viability activity [1]	cell viability activity [2]
CC(C)OC(=O)OCOP(=O)(CO[C@H](C)Cn1cnc2c(N)ncnc21)OCOC(=O)OC(C)C	-26.8%	-48.3%
Nc1nc(=O)n([C@H]2C[C@H](O)[C@@H](CO)O2)cc1F	-64.2%	-71%
COc1cc(N2CCC(N3CCN(C)CC3)CC2)ccc1Nc1ncc(Cl)c(Nc2ccccc2S(=O)(=O)C(C)C)n1	-53.9%	-66.5%
CC(=O)[C@]1(O)Cc2c(O)c3c(c(O)c2[C@@H](O[C@H]2C[C@H](N)[C@H](O)[C@H](C)O2)C1)C(=O)c1ccccc1C3=O	-97.8% and -97.3%	-93% and -97.3%
CN(c1ncccc1CNc1nc(Nc2ccc3c(c2)CC(=O)N3)ncc1C(F)(F)F)S(C)(=O)=O	-83.7%	-83.1%
Cn1cc(C2=C(c3cn(CCCSC(=N)N)c4ccccc34)C(=O)NC2=O)c2ccccc21	-81.3%	-73.6%
C[C@H]1O[C@@H](O[C@H]2[C@@H](O)C[C@H](O[C@H]3[C@@H](O)C[C@H](O[C@H]4CC[C@@]5(C)[C@H](CC[C@@H]6[C@@H]5C[C@@H](O)[C@]5(C)[C@@H](C7=CC(=O)OC7)CC[C@]65O)C4)O[C@@H]3C)O[C@@H]2C)C[C@H](O)[C@@H]1O	-89.3%	-90.8%
CCN(CC)CCOc1ccc(Nc2ncc3cc(-c4c(Cl)cccc4Cl)c(=O)n(C)c3n2)cc1	-86.7%	-80.3%
Cc1cc(-c2ccc(/N=N/c3ccc4c(S(=O)(=O)O)cc(S(=O)(=O)O)c(N)c4c3O)c(C)c2)ccc1/N=N/c1ccc2c(S(=O)(=O)O)cc(S(=O)(=O)O)c(N)c2c1O	-43.7%	-20.4%
CN[C@@H]1C[C@H]2O[C@@](C)([C@@H]1OC)n1c3ccccc3c3c4c(c5c6ccccc6n2c5c31)C(=O)N[C@H]4O	-88.9%	-91.7%
CCCC[C@H](NC(C)=O)C(=O)N[C@H]1CC(=O)NCCCC[C@@H](C(=O)O)NC(=O)[C@H](Cc2c[nH]c3ccccc23)NC(=O)[C@H](CCCNC(=N)N)NC(=O)[C@@H](Cc2ccccc2)NC(=O)[C@H](Cc2c[nH]cn2)NC1=O	-42.1%	-7.64%
CN(C)C(=O)[C@H](O)[C@H](Cc1ccccc1)NC(=O)c1cc2cc(Cl)ccc2[nH]1	-26.8%	7.41%
CCN(CC)CCCCNc1ncc2cc(-c3c(Cl)cccc3Cl)c(NC(=O)NC(C)(C)C)nc2n1	-49.6%	-33%
O=C(NOC[C@H](O)CO)c1ccc(F)c(F)c1Nc1ccc(I)cc1F	-81.1%	-85%
CC(=O)O[C@@]12CO[C@@H]1C[C@H](O)[C@@]1(C)C(=O)[C@H](O)C3=C(C)[C@@H](OC(=O)[C@H](O)[C@@H](NC(=O)OC(C)(C)C)c4ccccc4)C[C@@](O)([C@@H](OC(=O)c4ccccc4)[C@H]21)C3(C)C	-58.2%	-58.6%
